A selection: hits, their analogues and other compounds. The true share with any hit is near 3.3%.
H9c2 protect: modulators protecting cardiomyocytes from myocardial damage; AID 588492; 360,000 tested, 0.63% active; protection from H2O2 cell death, % at 20 µM; H9c2 cardiomyocytes, H2O2 injury protection, ATPLite, 2 h;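 active = compounds giving at least 50% protection of heart cells from peroxide-induced death in the single-dose screen, raw or plate-pattern-corrected value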
PHOSPHO1 block: PHOSPHO1 (human) inhibition; inhibition, % at 13.3 µM; 290,000 tested, 1.1% active; recombinant PHOSPHO1, absorbance phosphatase assay; AID 1565; Q8TCT1; in the data active = inhibition above about 60%
KCC2 mod: KCC2 (human) Cl- transport modulation. KCC2 cells, thallium flux FluoZin-2 fluorescence. B-score of Tl+ flux slope (higher = more flux/activation; lower = inhibition) at 10 µM. 190,000 tested, 2.2% active. AID 1456;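 active = thallium flux slope and its plate-corrected score both differing from the plate sample mean at a set confidence after two filtering rounds, in either direction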;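 also: slope of fluorescence scaled to starting intensity during 10 to 20 s after thallium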
Efflux pump inh: inhibitors of Candida antifungal efflux pumps expressed in yeast | S. cerevisiae Candida pump triplex, Nile Red efflux | inhibition, % at 10 µM | 330,000 tested, 0.44% active | AID 485275;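 active = plate passing quality check with inhibition over a set limit, or well fluorescence over plate mean plus 4 SD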;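 also: Nile Red retained in pooled yeast measured as flow cytometry median fluorescence; higher means more Nile Red kept so more efflux inhibition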
Calb FLC: C. albicans growth modulation with fluconazole | C. albicans CaCi-2 (fluconazole-resistant clinical isolate) + fluconazole, Alamar Blue growth, 48 h | growth inhibition, % (no concentration beside the values) | 300,000 tested, 0.57% active | AID 1979;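 active = growth inhibition above about 58% in most replicates, limit read from the data, passing the limit was not always enough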;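 also: all wells also contain fluconazole at 8 µg/ml as a sub-toxic cotreatment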
A number is an active result; n = inactive; x = no result shown.

SMILES | H9c2 protect | PHOSPHO1 block | KCC2 mod | Efflux pump inh | Calb FLC
COC(=O)c1ccccc1NC(=S)NC(=O)c1ccccc1 | n | n | x | n | n
O=C(N/N=C/c1cccc([N+](=O)[O-])c1)c1cccc(Br)c1 | n | n | n | n | n
COc1ccc(OCC(=O)NC2CCCN(Cc3ccc(Cl)cc3)C2)cc1 (centres undefined) | n | n | x | n | n
CC(C)(C)C(=O)NC(Nc1cccc2cccnc12)C(Cl)(Cl)Cl (centres undefined) | n | 76 | x | n | n
Cc1cc(=O)c2c(O)c(O)ccc2o1 | 50 | n | n | n | n
O=C1N[C@H](Cc2ccccc2)COC(=O)[C@@H](Cc2ccc(F)cc2)C/C=C\C[C@H]1CC(=O)N(CCO)Cc1ccccc1 | 58 | x | x | n | x
O=C(NCc1ccccc1)c1onc(CS(=O)(=O)c2ccccn2)c1C(=O)NCc1ccccc1 | n | x | x | n | n
O=C(NC(=S)Nc1ccccc1N1CCOCC1)c1cccs1 | n | n | 39 | n | n
CCc1ccccc1NC1c2ccccc2C(=O)N1Cc1ccco1 (centres undefined) | n | n | n | n | n
CCOc1ccccc1C(=O)NCC(=O)OCc1csc(CC(=O)Nc2ccc(C)cc2)n1 | n | x | x | n | x
Cc1nnc(NC(=O)CSc2nnc3c(n2)[nH]c2ccc(Br)cc23)s1 | n | n | x | n | n
c1ccc(CN2CCN(CCCNc3ccc4nnc(-c5ccccc5)n4n3)CC2)cc1 | 79.0 | n | n | n | n
CCOC(=O)c1c(C)[nH]c(C)c1S(=O)(=O)NCC1CCN(Cc2ccccc2OC)CC1 | n | n | x | n | n
Cc1cc(C)cc(N(CCC#N)C(=O)COC(=O)Cn2[nH]c(=O)c3ccccc3c2=O)c1 | 77 | x | x | n | x
CCN1C(=O)/C(=C2/SC(C)=C(C)N2CC)SC1=S | n | 80 | n | n | n
CCc1ccc(OCC(=O)N2CC(C(N)=O)Oc3ccccc32)cc1 (centres undefined) | n | n | x | n | n
O=C(Nc1ccccc1)c1nc[nH]c1C(=O)NCCCCCCNC(=O)c1[nH]cnc1C(=O)Nc1ccccc1 | 97 | x | x | n | x
COCC(=O)/C=C1\Sc2ccccc2N1C | n | n | n | n | n
CCC(=O)Nc1ccc(-c2nnc(SCC(=O)Nc3nccs3)n2C)cc1 | n | 102.9 | n | n | n
CCc1cc2c(SCC(=O)N(CC)c3c(N)n(Cc4ccccc4)c(=O)[nH]c3=O)ncnc2s1 | n | 68 | n | n | n
CC1CCN(S(=O)(=O)c2ccc3c(c2)N(CC(=O)N(C)Cc2ccco2)C(=O)CO3)CC1 | n | n | x | n | n
Cn1c(-c2ccc(-c3ccccc3)cc2)c[nH]c1=S | n | 95 | n | n | n
COc1ccc(NC(=O)/C(C#N)=C\c2ccc(OCc3ccc(C(=O)O)cc3)c(OC)c2)cc1 | n | 70 | x | n | n
O=C(O)C1Oc2ccccc2C1c1ccccc1 (centres undefined) | n | x | x | x | x
CCCN1CCC(=O)N([C@H](CN=[N+]=[N-])Cc2ccccc2)CC1 | n | n | x | n | n
SMILES | H9c2 protect | PHOSPHO1 block | KCC2 mod | Efflux pump inh | Calb FLC
CC(=O)c1cccc(CN2CCN(Cc3ccc(F)cc3)C(CCO)C2)c1 (centres undefined) | n | 60 | x | n | n
CCC1S/C(=C(\C#N)C(=O)NCc2ccco2)N(c2ccc(F)cc2)C1=O (centres undefined) | n | 76 | n | n | n
CC(=O)NC12CC3CC(C1)CC(C(=O)N1CCN(S(=O)(=O)c4cccc([N+](=O)[O-])c4)CC1)(C3)C2 | n | x | x | x | x
Cc1ccc(N2C(=O)CSCC2=O)cc1 | n | n | n | n | n
NC(=O)c1cccc(Nc2nc(C(N)CCc3ccccc3)cs2)n1 (centres undefined) | 77 | x | x | x | x
O=C(NC1CCCCC1)c1cc(-c2ccccc2O)on1 | n | n | x | n | n
COc1ccc(NS(=O)(=O)c2cc(NC(=O)c3cnc(C)cn3)ccc2N2CCCC2)cc1 | n | n | n | n | n
O=C(OCC(=O)N1CCCCC1)c1cccs1 | n | x | x | n | x
C(=C\c1ccccc1)/CSc1nnc(-c2ccncc2)n1Cc1ccco1 | n | 64 | -5 | n | n
